Key:
Assay type in all cases: functional
Plasmodium falciparum [1] = assay: GSK_TCMDC: Inhibition of Plasmodium falciparum 3D7 in whole red blood cells, using parasite LDH activity as an index of growth. Test compounds present at 2uM
Plasmodium falciparum [2] = assay: GSK_TCMDC: Inhibition of Plasmodium falciparum Dd2 in whole red blood cells, using parasite LDH activity as an index of growth. Test compounds present at 2uM
HepG2 = assay: GSK_TCMDC: Percent inhibition of human HepG2 cell line. Test compounds present at 10uM.

O=C(NC1CC1)c1ccc(N2CCCC(COc3ccc4c(c3)CCCC4)C2)nc1 (stereo not given)
Inhibition (Plasmodium falciparum [1]): 85%
Inhibition (Plasmodium falciparum [2]): 65%
Inhibition (HepG2): 0%

O=C(Nc1ccc(Cl)cc1)OCCn1nnnc1C(c1ccc(Cl)cc1)N1CCOCC1 (stereo not given)
Inhibition (Plasmodium falciparum [1]): 90%
Inhibition (Plasmodium falciparum [2]): 79%
Inhibition (HepG2): 1%

NC(=O)c1ccc(NCC(=O)Nc2cccc(-c3cccc(-c4nc5ccccc5[nH]4)c3)c2)cc1
Inhibition (Plasmodium falciparum [1]): 99%
Inhibition (Plasmodium falciparum [2]): 30%
Inhibition (HepG2): 9%

CCOC(=O)c1nc(-c2cccnc2)[nH]c1NC(=S)NCc1ccccc1
Inhibition (Plasmodium falciparum [1]): 100%
Inhibition (Plasmodium falciparum [2]): 100%
Inhibition (HepG2): 10%

O=C(Nc1ccccc1O)c1ccc(Oc2cccc(C(=O)Nc3ccccc3O)c2)cc1
Inhibition (Plasmodium falciparum [1]): 97%
Inhibition (Plasmodium falciparum [2]): 70%
Inhibition (HepG2): 33%

Cl.N#Cc1ccc(C2CCN(CC[C@H](N)Cc3ccc(Cl)s3)CC2)cc1
Inhibition (Plasmodium falciparum [1]): 92%
Inhibition (Plasmodium falciparum [2]): 30%
Inhibition (HepG2): 31%

Cc1cc(NC(=O)c2cccs2)ccc1OC1CCN(Cc2ccc(C#N)cc2)C1.O=C(O)C(F)(F)F (stereo not given)
Inhibition (Plasmodium falciparum [1]): 82%
Inhibition (Plasmodium falciparum [2]): 61%
Inhibition (HepG2): 13%

CCc1ccc(NC(=O)c2ccc(CN3CCCN(Cc4cccc(Cl)c4)CC3)cc2)cc1.O=C(O)C(F)(F)F
Inhibition (Plasmodium falciparum [1]): 84%
Inhibition (Plasmodium falciparum [2]): 2%
Inhibition (HepG2): 50%

CC(C)(C)NCC(O)COc1ccc(Cl)cc1C1=NNC(=O)CC1.Cl (stereo not given)
Inhibition (Plasmodium falciparum [1]): 96%
Inhibition (Plasmodium falciparum [2]): 0%
Inhibition (HepG2): 6%

COc1ccc(CCN(C)CCCN2CCC(NC(=O)c3cccc4c(=O)c5ccccc5[nH]c34)CC2)cc1OC.O=C(O)C(=O)O
Inhibition (Plasmodium falciparum [1]): 99%
Inhibition (Plasmodium falciparum [2]): 72%
Inhibition (HepG2): 19%

FC(F)(F)c1cccc(Nc2nc(-n3ccnc3)nc(-n3ccnc3)n2)c1
Inhibition (Plasmodium falciparum [1]): 97%
Inhibition (Plasmodium falciparum [2]): 9%
Inhibition (HepG2): 5%

COc1ccc(OC)c(C=NNc2nc3ccccc3[nH]2)c1
Inhibition (Plasmodium falciparum [1]): 99%
Inhibition (Plasmodium falciparum [2]): 28%
Inhibition (HepG2): 0%

CN1CCN(S(=O)(=O)c2ccc3nccc(Nc4ccc(Oc5ccccc5)cc4)c3c2)CC1.Cl
Inhibition (Plasmodium falciparum [1]): 98%
Inhibition (Plasmodium falciparum [2]): 91%
Inhibition (HepG2): 0%

OC(COCc1ccc(-c2ccccc2)cc1)CN1CCCCC1 (stereo not given)
Inhibition (Plasmodium falciparum [1]): 99%
Inhibition (Plasmodium falciparum [2]): 75%
Inhibition (HepG2): 13%

COc1c(C2CCN(CCCCNC(=O)c3ccc(-c4ccc(C#N)cc4)cc3)CC2)ccc2c1C(C)(C)CCC2(C)C
Inhibition (Plasmodium falciparum [1]): 100%
Inhibition (Plasmodium falciparum [2]): 86%
Inhibition (HepG2): 98%

COc1ccc2nccc(N3CCC(SCCNCc4ccc5c(n4)NC(=O)CS5)C3)c2n1.Cl (stereo not given)
Inhibition (Plasmodium falciparum [1]): 95%
Inhibition (Plasmodium falciparum [2]): 100%
Inhibition (HepG2): 34%

O=C(NCc1ccccc1)NC1CCN(c2ccnc3cc(Cl)ccc23)C1.O=C(O)C(F)(F)F (stereo not given)
Inhibition (Plasmodium falciparum [1]): 94%
Inhibition (Plasmodium falciparum [2]): 99%
Inhibition (HepG2): 13%

CN1CCCN(Cc2ccc(-c3ccc(NC(=O)c4cccc(C#N)c4)cc3)cc2)CC1.O=C(O)C(F)(F)F
Inhibition (Plasmodium falciparum [1]): 97%
Inhibition (Plasmodium falciparum [2]): 67%
Inhibition (HepG2): 46%

Cc1nc2ccc3nc(NC(=O)c4ccno4)sc3c2s1
Inhibition (Plasmodium falciparum [1]): 99%
Inhibition (Plasmodium falciparum [2]): 97%
Inhibition (HepG2): 6%

COc1ccc2nccc([C@@H](O)CN3CCC(NC(=O)C(c4ccccc4C)N4CCC(Cc5ccccc5)CC4)CC3)c2c1 (stereo not given in full)
Inhibition (Plasmodium falciparum [1]): 100%
Inhibition (Plasmodium falciparum [2]): 97%
Inhibition (HepG2): 10%

CC(=O)c1cccc(NC(=O)C2c3ccccc3C(=O)N(CC(C)C)C2c2cccs2)c1 (stereo not given)
Inhibition (Plasmodium falciparum [1]): 100%
Inhibition (Plasmodium falciparum [2]): 100%
Inhibition (HepG2): 11%

CCc1ccc(CN(CCCOc2cccc(CC(=O)NCc3c[nH]cn3)c2)Cc2ccc(-n3ccnc3)cc2)cc1
Inhibition (Plasmodium falciparum [1]): 99%
Inhibition (Plasmodium falciparum [2]): 28%
Inhibition (HepG2): 1%

CN(C)C1CCN(CC#Cc2cc3ncnc(Nc4ccc(OCc5cccc(F)c5)c(Cl)c4)c3s2)CC1
Inhibition (Plasmodium falciparum [1]): 85%
Inhibition (Plasmodium falciparum [2]): 5%
Inhibition (HepG2): 34%

Cc1c(CNCCCNc2nc3ccncc3[nH]2)sc(Br)c1Br.Cl
Inhibition (Plasmodium falciparum [1]): 87%
Inhibition (Plasmodium falciparum [2]): 1%
Inhibition (HepG2): 0%

CCN(CC)CCN(Cc1ccc(-c2ccc(C(F)(F)F)cc2)cc1)C(=O)Cn1c(CCc2cc(F)cc(F)c2)nc(=O)c2ccccc21.O=C(O)C(O)C(O)C(=O)O
Inhibition (Plasmodium falciparum [1]): 91%
Inhibition (Plasmodium falciparum [2]): 80%
Inhibition (HepG2): 30%

CC(Oc1cccc(Cl)c1)C(=O)N1CCc2ccccc21 (stereo not given)
Inhibition (Plasmodium falciparum [1]): 94%
Inhibition (Plasmodium falciparum [2]): 77%
Inhibition (HepG2): 4%

CCC[C@@H]([C@@H](CC(C)C)C(=O)N[C@@H](CCCCNC(=O)OCc1ccccc1)C(=O)Nc1ncccn1)N(O)C=O
Inhibition (Plasmodium falciparum [1]): 100%
Inhibition (Plasmodium falciparum [2]): 98%
Inhibition (HepG2): 3%

CN(C)c1ccc(CN2CCC(CNC(=O)c3cc(-c4cccc(F)c4)cs3)C2)cc1.O=C(O)C(F)(F)F (stereo not given)
Inhibition (Plasmodium falciparum [1]): 96%
Inhibition (Plasmodium falciparum [2]): 13%
Inhibition (HepG2): 48%

CNC(=O)c1cnc(Nc2ccc3[nH]c(=O)[nH]c3c2)nc1Nc1cccc(OC(C)C)c1.O=C(O)C(F)(F)F
Inhibition (Plasmodium falciparum [1]): 89%
Inhibition (Plasmodium falciparum [2]): 94%
Inhibition (HepG2): 18%

COc1ccc(-c2ccc(NC(=O)c3cccc(Cl)c3)cc2)cc1CN(C)CCN(C)C.O=C(O)C(F)(F)F
Inhibition (Plasmodium falciparum [1]): 100%
Inhibition (Plasmodium falciparum [2]): 35%
Inhibition (HepG2): 22%

CN1CCN(CCCNCc2cccc(-c3ccc(CNCCc4ccccc4)cc3)c2)CC1.O=C(O)C(F)(F)F
Inhibition (Plasmodium falciparum [1]): 100%
Inhibition (Plasmodium falciparum [2]): 20%
Inhibition (HepG2): 36%

Cc1cnc(CN(Cc2ccc(-c3ccc(CNCCc4ccc(S(C)(=O)=O)cc4)cn3)cc2)C(=O)c2ccc([N+](=O)[O-])c(C)c2)cn1.O=C(O)C(F)(F)F
Inhibition (Plasmodium falciparum [1]): 93%
Inhibition (Plasmodium falciparum [2]): 15%
Inhibition (HepG2): 0%

COc1ccc(CNCC2CCC(CNCCc3ccccc3)CC2)cc1Cl (stereo not given)
Inhibition (Plasmodium falciparum [1]): 100%
Inhibition (Plasmodium falciparum [2]): 29%
Inhibition (HepG2): 23%

CC(C)(NCc1ccc(OC(F)(F)F)cc1)c1nc(-c2ccc(Cl)c(O)c2)c(-c2ccncc2)[nH]1.Cl
Inhibition (Plasmodium falciparum [1]): 94%
Inhibition (Plasmodium falciparum [2]): 32%
Inhibition (HepG2): 65%

CCc1ccc(NC(=O)C=NNC(=N)N)cc1.O=S(=O)(O)O
Inhibition (Plasmodium falciparum [1]): 100%
Inhibition (Plasmodium falciparum [2]): 3%
Inhibition (HepG2): 13%

CN1CCN(CC2(Nc3nccc(NCCc4cn(C)c5ccccc45)n3)CCCCC2)CC1
Inhibition (Plasmodium falciparum [1]): 91%
Inhibition (Plasmodium falciparum [2]): 41%
Inhibition (HepG2): 67%

COc1ccc(CN2CCCC(OC(c3ccc(F)cc3)c3ccc(F)cc3)C2)c(O)c1 (stereo not given)
Inhibition (Plasmodium falciparum [1]): 100%
Inhibition (Plasmodium falciparum [2]): 99%
Inhibition (HepG2): 16%

CN(C)c1cccc2c1nc(-c1ccco1)n2CCNCc1ccccc1.O=C(O)C(F)(F)F
Inhibition (Plasmodium falciparum [1]): 98%
Inhibition (Plasmodium falciparum [2]): 97%
Inhibition (HepG2): 0%

COC(=O)c1ccc(-c2ccc(C(=O)NCC3CCN(c4nc(N)c5cc(OC)c(OC)cc5n4)CC3)cc2)cc1
Inhibition (Plasmodium falciparum [1]): 98%
Inhibition (Plasmodium falciparum [2]): 100%
Inhibition (HepG2): 53%

CCCc1c(C(=O)OCC)c2cc(O)ccc2n1-c1ccc(OC)cc1
Inhibition (Plasmodium falciparum [1]): 100%
Inhibition (Plasmodium falciparum [2]): 99%
Inhibition (HepG2): 0%

N=C(NCCCCCCNC(=N)NC(=N)c1ccc(Cl)cc1)NC(=N)c1ccc(Cl)cc1
Inhibition (Plasmodium falciparum [1]): 98%
Inhibition (Plasmodium falciparum [2]): 99%
Inhibition (HepG2): 10%

Fc1ccc(-c2cc3ncnc(N4CCN(CCN5CCCC5)CC4)c3s2)cc1
Inhibition (Plasmodium falciparum [1]): 98%
Inhibition (Plasmodium falciparum [2]): 40%
Inhibition (HepG2): 25%

O=[N+]([O-])c1cccc(NC(=S)N2CCCN(Cc3ccc(F)cc3F)CC2)c1
Inhibition (Plasmodium falciparum [1]): 99%
Inhibition (Plasmodium falciparum [2]): 98%
Inhibition (HepG2): 5%

NS(=O)(=O)c1ccc(Nc2nccc(-c3c(-c4cccc(NC(=O)c5c(F)cccc5F)c4)nn4ccccc34)n2)cc1
Inhibition (Plasmodium falciparum [1]): 93%
Inhibition (Plasmodium falciparum [2]): 89%
Inhibition (HepG2): 83%

CCOC(=O)c1c(C)noc1Nc1ccc(OC)cc1
Inhibition (Plasmodium falciparum [1]): 99%
Inhibition (Plasmodium falciparum [2]): 0%
Inhibition (HepG2): 0%

CCC1CCCCN1S(=O)(=O)c1ccc(NC(=O)c2cc(C)on2)cc1 (stereo not given)
Inhibition (Plasmodium falciparum [1]): 86%
Inhibition (Plasmodium falciparum [2]): 53%
Inhibition (HepG2): 0%

CN1CC[C@@H](Oc2cc(Nc3nc(-c4ccc(C#N)cc4)cs3)ccc2Cl)C1.Cl
Inhibition (Plasmodium falciparum [1]): 99%
Inhibition (Plasmodium falciparum [2]): 24%
Inhibition (HepG2): 12%

O=C(O)C(F)(F)F.O=S(=O)(NCCN1CCCC1)c1ccc(-c2cccc(CNCc3ccc(F)cc3)c2)cc1
Inhibition (Plasmodium falciparum [1]): 100%
Inhibition (Plasmodium falciparum [2]): 41%
Inhibition (HepG2): 76%

C=C[C@H]1CN(CCCCCCC)CC[C@H]1CC(=O)Nc1cnnc2ccc(OC)cc12.O=C(O)C(=O)O
Inhibition (Plasmodium falciparum [1]): 100%
Inhibition (Plasmodium falciparum [2]): 100%
Inhibition (HepG2): 12%

CN(C)c1ccc(-c2ccc(C(=O)NC3CCN(Cc4ccc(F)cc4)CC3)s2)cc1.O=C(O)C(F)(F)F
Inhibition (Plasmodium falciparum [1]): 87%
Inhibition (Plasmodium falciparum [2]): 19%
Inhibition (HepG2): 34%

CC1(C)N=C(N)N=C(N)N1OCCCOc1cc(Cl)c(Cl)cc1Cl.Cl
Inhibition (Plasmodium falciparum [1]): 95%
Inhibition (Plasmodium falciparum [2]): 95%
Inhibition (HepG2): 60%

O=C(CC1NC(=O)c2ccccc21)Nc1ccc(-c2cccc(-c3nc4cc(C(F)(F)F)ccc4[nH]3)c2)cc1 (stereo not given)
Inhibition (Plasmodium falciparum [1]): 95%
Inhibition (Plasmodium falciparum [2]): 36%
Inhibition (HepG2): 69%

COc1ccc2nc(C)cc(Nc3ccc(Oc4ccc5ccccc5c4)c(Cl)c3)c2c1
Inhibition (Plasmodium falciparum [1]): 100%
Inhibition (Plasmodium falciparum [2]): 99%
Inhibition (HepG2): 40%

COc1cc2c(cc1C(F)(F)F)N(C(=O)Nc1cc(OC(F)(F)F)cc(-c3cccnc3)c1)CC2
Inhibition (Plasmodium falciparum [1]): 100%
Inhibition (Plasmodium falciparum [2]): 49%
Inhibition (HepG2): 55%

O=C(/C=C/c1ccc(I)cc1)NCCCCCN1CCC(c2c[nH]c3ccc(O)cc23)CC1
Inhibition (Plasmodium falciparum [1]): 97%
Inhibition (Plasmodium falciparum [2]): 1%
Inhibition (HepG2): 14%

N#CCCN1CCN(Cc2ccc(-c3ccc(-c4nc5cc(F)ccc5[nH]4)s3)cc2)CC1.O=C(O)C(F)(F)F
Inhibition (Plasmodium falciparum [1]): 99%
Inhibition (Plasmodium falciparum [2]): 38%
Inhibition (HepG2): 58%

C[C@H](Cc1ccc(CCc2ccc(C[C@@H](C)NC[C@H](O)c3cccc(Cl)c3)cc2)cc1)NC[C@H](O)c1cccc(Cl)c1.Cl
Inhibition (Plasmodium falciparum [1]): 95%
Inhibition (Plasmodium falciparum [2]): 92%
Inhibition (HepG2): 100%

CCOC(=O)c1[nH]c2cc(Cl)cc(Cl)c2c1/C=C/C(=O)Nc1ccc(-c2cnc(NC(C)=O)[nH]2)cc1
Inhibition (Plasmodium falciparum [1]): 100%
Inhibition (Plasmodium falciparum [2]): 65%
Inhibition (HepG2): 45%

CN1CCC(NCc2ccc(-c3ccc(Cl)cc3)cc2)CC1
Inhibition (Plasmodium falciparum [1]): 99%
Inhibition (Plasmodium falciparum [2]): 43%
Inhibition (HepG2): 50%

O=C(NCc1cc2c(cc1Cl)OCO2)c1ccc(CNC2CCN(Cc3ccccc3)CC2)cc1.O=C(O)C(F)(F)F
Inhibition (Plasmodium falciparum [1]): 100%
Inhibition (Plasmodium falciparum [2]): 47%
Inhibition (HepG2): 11%
